The text below walks through data of PubChem BioAssay (NCI).

Structures are written as SMILES. About 79,000 compounds went through this panel and 15% of them were active in at least one assay; those are over-represented in the sample as a whole. A number with no mark means an inactive call. Calls of active or inactive are those of the source. Cut-off read from the data, not from the text of the source: active = growth inhibition above about 70%; inactive = the rest. Where a SMILES comes first, the peptide text is derived from it. The star is where a group is joined. Boc = CC(C)(C)OC(=O)*

A short description of experiment [1]: NCI Yeast Anticancer Drug Screen. Data for the rad50 strain (AID 155).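 Note: 0% = growth of vehicle-only cultures of the same strain.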 The conditions noted are these: S. cerevisiae rad50 strain growth inhibition; at 50.0 µM; stronger effect = higher value. In outline:
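Yeast carrying a defined DNA repair defect were exposed to test compounds, and growth was compared with vehicle-treated controls to give percent inhibition.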

Experiment [2] can be described thus: NCI Yeast Anticancer Drug Screen. Data for the mec2-1 strain (AID 157). The following applies: S. cerevisiae mec2-1 strain, at 50.0 µM, stronger effect = higher value. In outline: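 Strain: mec2-1 (DNA repair/cell cycle alteration). Compound exposure, then growth measured; inhibition expressed relative to vehicle.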
Experiment [3] can be described thus: NCI Yeast Anticancer Drug Screen. Data for the sgs1 mgt1 strain (AID 161).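 Note: 0% = growth of cultures given vehicle only.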 The conditions noted are these: S. cerevisiae sgs1 mgt1 strain, at 50.0 µM, stronger effect = higher value. In outline:
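Mutant yeast exposed to compound; growth scored against vehicle-only wells.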

Experiment [4] in a line: NCI Yeast Anticancer Drug Screen. Data for the cln2 rad14 strain (AID 165).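 Note: 0% = growth equal to vehicle treated cultures.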 The following applies: S. cerevisiae cln2 rad14 strain, at 50.0 µM, stronger effect = higher value. The essentials: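 Compounds are applied to the cln2 rad14 yeast strain, and growth is then compared with that of vehicle-treated cultures to give inhibition.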
The nature of experiment [5]: NCI Yeast Anticancer Drug Screen. Data for the bub3 strain (AID 167). The following applies: S. cerevisiae bub3 mutant strain, at 50.0 µM, stronger effect = higher value. In outline:
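Compounds were applied to a genetically altered yeast strain carrying a cell-cycle control defect. Growth inhibition was scored against vehicle-treated controls.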

Experiment [6] is described as follows: NCI Yeast Anticancer Drug Screen. Data for the mlh1 rad18 strain (AID 175). The following applies: S. cerevisiae mlh1 rad18 strain growth inhibition; at 50.0 µM; stronger effect = higher value. In outline: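 Read-out is yeast growth inhibition, calculated against vehicle-only controls. The compound was applied to a strain engineered with DNA damage repair alterations.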

On to `CCC1SCC(C)(C)NC1=O` (stereo unspecified), for which the growth inhibition in experiment [1] was 4.9%; in experiment [2], 13.4%; in experiment [3], -3.85%; in experiment [4], -39.2%; in experiment [5] it was 28.8%; in experiment [6], 1.4%.
In the case of `Cc1ccc(-c2c(C#N)c(S)n(NS(=O)(=O)c3ccc(C)cc3)c(=O)c2C#N)cc1`, the growth inhibition was 46.1% in experiment [1]; 57.3% in experiment [2]; 59.9% in experiment [3]; 28.6% in experiment [4]; 39.6% in experiment [5]; 59.9% in experiment [6].
For `CCC(C(N)=O)C(C)(C)C` (stereo unspecified), the growth inhibition in experiment [1] is -0.15%; in experiment [2] it was -12.2%; in experiment [3] it was -4.7%; in experiment [4] it was 7.3%; in experiment [5], 12.3%; in experiment [6] it was -1.2%.
`CC(=O)Oc1c(C(OC(C)=O)OC(C)=O)ccc([N+](=O)[O-])c1OC(C)=O`: the growth inhibition is 34.1% in experiment [1]; 28.9% in experiment [2]; 36.5% in experiment [3]; 5.5% in experiment [4]; 9.3% in experiment [5]; 18.9% in experiment [6].
With `C[n+]1nc([O-])oc1-c1ccccc1`, the growth inhibition in experiment [1] is 4.5%; in experiment [2] it was 3.05%; in experiment [3], 11.4%; in experiment [4] it was -3.65%; in experiment [5] it was -4.6%; in experiment [6], 6.3%.
Take `Nc1nc(N)nc(-c2ccco2)n1`: the growth inhibition in experiment [1] is -15.1%; in experiment [2] it was -6.6%; in experiment [3] it was -27.1%; in experiment [4], -81.8%; in experiment [5] it was -0.85%; in experiment [6], -5.2%.
On to `CSCCC(NC(=O)C(CC(C)C)NC(=O)CNC(=O)OC(C)(C)C)C(=O)N(C)C` (stereo not drawn) (Boc-Gly-Leu-Met-NMe2; configuration not given here), for which the growth inhibition in experiment [1] is 6.6%; in experiment [2], -5.15%; in experiment [3], -3.9%; in experiment [4], -2.8%; in experiment [5], -0.1%; in experiment [6], -3%.
Consider `COc1ccc(C2N(c3ccccc3)OC(=O)N2c2ccccc2)cc1` (stereo unspecified), for which the growth inhibition in experiment [1] is 43.8%; in experiment [2] it was 7.2%; in experiment [3], 16.1%; in experiment [4] it was 9.1%; in experiment [5], 14.4%; in experiment [6], 20.8%.
As for `O=C1C2CCSCN2C(=O)N1c1ccccc1` (stereo unspecified), the growth inhibition is -41.9% in experiment [1]; -14.9% in experiment [2]; -7.75% in experiment [3]; -15.9% in experiment [4]; -1.15% in experiment [5]; -19% in experiment [6].
As for `CN(C)Cc1cc(C(=O)/C=C/c2c(F)cccc2Cl)cc(CN(C)C)c1O`, the growth inhibition in experiment [1] is 1.7%; in experiment [2], 21.4%; in experiment [3] it was 2.35%; in experiment [4], 1.05%; in experiment [5], -13.8%; in experiment [6] it was 7.35%.
Regarding `C=C1C(=O)OC(CCCCCCCCCCCCCC(C)=O)[C@H]1C(=O)O` (stereo partly specified), the growth inhibition in experiment [1] was 10.2%; in experiment [2], -9.75%; in experiment [3] it was 22.1%; in experiment [4], 4.85%; in experiment [5], -10.9%; in experiment [6] it was 9.8%.
Take `NCCCCC(N)C(=O)O` (stereo unspecified): the growth inhibition is 7.4% in experiment [1]; 9.25% in experiment [2]; -33.9% in experiment [3]; 8.55% in experiment [4]; -2.1% in experiment [5]; 22% in experiment [6].
As to `Clc1cc(Cl)c2ncccc2c1`, the growth inhibition is 4.05% in experiment [1]; 17.9% in experiment [2]; 3.3% in experiment [3]; -30.2% in experiment [4]; 17.8% in experiment [5]; 11.8% in experiment [6].
With `COc1ccc2c(c1)NC(c1ccccc1C(=O)O)c1cccn1-2` (stereo unspecified), the growth inhibition in experiment [1] is 0.55%; in experiment [2] it was -20.9%; in experiment [3], 12.3%; in experiment [4], 5.75%; in experiment [5] it was 23.6%; in experiment [6] it was 5.6%.
In the case of `C/C(=N\N=C(/C)c1ccc(N)cc1)c1ccc(N)cc1`, the growth inhibition in experiment [1] was 15.9%; in experiment [2], 5%; in experiment [3] it was 1.9%; in experiment [4], -3.3%; in experiment [5], 13.9%; in experiment [6], 9%.
On to `CCCCCNC(=O)c1csc(-c2csc(CCNC(C)=O)n2)n1`, for which the growth inhibition is -18.9% in experiment [1]; 4.85% in experiment [2]; 4.7% in experiment [3]; -26.1% in experiment [4]; 16.1% in experiment [5]; 3.8% in experiment [6].
As for `Cc1cc(/C=C2\SC(=S)NC2=O)cc(C)c1O`, the growth inhibition in experiment [1] is 1.65%; in experiment [2], 0.8%; in experiment [3], 24.6%; in experiment [4] it was 13.1%; in experiment [5], 22.8%; in experiment [6], 13.7%.
For the compound `O=[N+]([O-])/C(C(Cl)=C(Cl)Cl)=C(/Cl)Sc1ccccc1`, the growth inhibition in experiment [1] was 91.8% (active); in experiment [2], 92.1% (active); in experiment [3] it was 85.7% (active); in experiment [4], 89.8% (active); in experiment [5], 89.1% (active); in experiment [6], 91.4% (active).
For the compound `Cc1cc(O)cc(C)c1Cl`, the growth inhibition is 17.2% in experiment [1]; -25.9% in experiment [2]; 5.95% in experiment [3]; -21.2% in experiment [4]; 12.9% in experiment [5]; 11.2% in experiment [6].
On to `CN1C(=O)C(n2[nH]c(=O)n(-c3ccccc3)c2=O)C(=O)N(C)C1=O`, for which the growth inhibition is 11.8% in experiment [1]; 12.7% in experiment [2]; -6.55% in experiment [3]; -23.1% in experiment [4]; 16.9% in experiment [5]; 22.9% in experiment [6].
As to `CC(C)(C)c1ccc(OC(=S)Nc2ccccc2)cc1`, the growth inhibition in experiment [1] is -32.8%; in experiment [2] it was -6.25%; in experiment [3], -17.4%; in experiment [4], -17.2%; in experiment [5], -13.6%; in experiment [6] it was 2.5%.
